Compound activity from PubChem BioAssay.
MLL AF4-AF9 inh – inhibitors of AF4 peptide binding to AF9, primary screen, biochemical, AlphaScreen, biotin-AF4 peptide, FLAG-AF9, single point; Protein AF-9 (Homo sapiens), P42568; inhibition, % at 10 µM; 350,000 compounds, 0.47% hits; AID 651704, 2012;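 active = every replicate reaching a set inhibition limit, whatever the replicate mean, cut at about 25% in these data; inconclusive = mean inhibition reaches that limit but some replicates miss it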;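 also: 0% = plate neutral control median and 100% = total signal loss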
Target sequence (P42568 whole entry, looked up): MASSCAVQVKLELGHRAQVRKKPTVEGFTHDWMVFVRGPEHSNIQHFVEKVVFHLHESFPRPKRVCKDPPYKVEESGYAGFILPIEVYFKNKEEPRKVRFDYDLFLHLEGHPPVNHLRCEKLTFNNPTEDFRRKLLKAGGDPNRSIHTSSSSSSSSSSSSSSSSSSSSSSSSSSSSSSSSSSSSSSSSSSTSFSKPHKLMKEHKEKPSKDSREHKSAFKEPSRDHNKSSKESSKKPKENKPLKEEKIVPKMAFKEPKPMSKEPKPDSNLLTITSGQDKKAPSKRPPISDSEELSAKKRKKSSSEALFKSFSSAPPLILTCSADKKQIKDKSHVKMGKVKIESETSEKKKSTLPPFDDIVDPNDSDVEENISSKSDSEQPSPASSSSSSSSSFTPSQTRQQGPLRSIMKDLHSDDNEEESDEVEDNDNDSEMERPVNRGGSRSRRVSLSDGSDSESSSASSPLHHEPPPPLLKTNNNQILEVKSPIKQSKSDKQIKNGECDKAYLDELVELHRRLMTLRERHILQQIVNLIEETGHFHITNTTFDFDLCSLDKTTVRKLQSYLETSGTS
MITF act – activators of MITF-driven TRPM1 promoter reporter, primary screen, cell-based, SK-MEL-5, luciferase, single point. SK-MEL-5 TRPM1-promoter luciferase, 24 h; % of positive control, neutral wells = 0. activation, % at 12.5 µM. 300,000 compounds, 0.75% hits;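 active = mean activation of at least 80% with every replicate also reaching 80%; inconclusive = mean reaches 80% but some replicate falls short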;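 also: 0% = neutral control wells and 100% = parthenolide positive control wells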
esBAF inh – Bmi1 luciferase reporter increase in mESCs, primary screen, esBAF inhibitor project, mouse ES cells, Bmi1 luciferase knock-in, single point; AID 602393, 2012; 350,000 compounds, 2% hits; 24 h; 100% = twice the neutral-well signal; reporter increase, % at 12.5 µM; in the data active = activation above about 40%; inconclusive = no clear call, values can overlap the other calls;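 also: 0% = median of the plate's neutral control wells and 100% = double that signal; a rise in the Bmi1 reporter signal indicates esBAF inhibition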
Wnt bcat act – Wnt/beta-catenin pathway activators, primary screen, cell-based, plate reader, single point; AID 743398, 2014; 300,000 compounds, 1.2% hits; Wnt/beta-catenin reporter cell assay, activator; activation, % at 9.35 µM; in the data active = activation above about 30%, passing the limit was not always enough; inconclusive = no clear call, values can overlap the other calls;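 also: 0% = neutral control wells and 100% = positive control wells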
FGF22 binding – binders of human FGF22 protein, primary screen, FGF22 synaptogenesis inhibitor project, biophysical, thermal shift, single point. activity (Tm shift, normalised), % at 9.99 µM. Fibroblast growth factor 22 (Homo sapiens), Q9HCT0. recombinant FGF22 thermal shift, SYPRO orange fluorescence; percent of sucrose octasulfate shift, DMSO zero. 340,000 compounds, 1.5% hits;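 active = mean Tm shift, scaled 0 neutral to 100 positive control, at about 1.3% or above, every replicate too, limit read from the data; inconclusive = no clear call, values can overlap the other calls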
SMARCA2 activ – SMARCA2 (BRM) function activators, primary screen, cell-based, luminescence, high throughput | AID 652017, 2013 | activation, % at 9.1 µM | 370,000 compounds, 1% hits | MG213 cells, MMTV-luciferase reporter, dexamethasone, overnight; in the data active = activation above about 7.8%;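 also: 0% = vehicle wells and 100% = reference activator wells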
* = called active by the depositor; ? = inconclusive; . = no result given; ! = not confirmed by another sample. Sampled rows, rich in hits. Any-hit rate of the full collection: about 4.3%.

SMILES | MLL AF4-AF9 inh | MITF act | esBAF inh | Wnt bcat act | FGF22 binding | SMARCA2 activ
Cc1cc(C(=O)Nc2ccc(Br)cc2)cs1 | 1 | 30 | . | 45* | 0 | 1
C[C@H]1CN([C@@H](C)CO)C(=O)c2cc(NC(=O)Cc3ccccc3)ccc2O[C@H]1CN(C)C(=O)Nc1ccc(F)cc1 | -2 | . | -1 | . | 0 | .
Cc1cc(C(F)(F)Cl)n2ncc(-c3ccccn3)c2n1 | 0 | -12 | 61* | -1 | 0 | -2
C[C@H](CO)N1C[C@H](C)[C@@H](CN(C)Cc2ccc3c(c2)OCCN3C)OCc2ccccc2-c2c(n(C)c3ccccc23)C1=O | 31* | . | . | . | 0 | .
CC(C)[C@H](NC(=O)c1ccccc1)C(=O)OCC(=O)Nc1ccc(S(=O)(=O)N2CCOCC2)cc1 | 1 | 3 | . | 1 | 43* | -3
NC(=O)CCC(=O)N1CCCC(C(=O)c2ccc3c4c(cccc24)CC3)C1 (stereo not drawn) | -9 | 8 | . | 0 | 43* | -3
COc1ccc(N(CC(=O)Nc2ccccc2C(=O)N2CCOCC2)S(=O)(=O)c2ccc(F)cc2)cc1 | . | -6 | . | -4 | . | 0
O=C(CCCCCCC(=O)Nc1ccccc1)NO | -1 | -84 | -43 | 245* | 0 | -2
COc1ccc(/C=N/Nc2ccc([N+](=O)[O-])cc2)cc1Cn1cc([N+](=O)[O-])cn1 | . | 10 | 18 | . | . | 3
Cc1ccc(NC(=O)c2ccc3nccnc3c2)c(C)c1 | 2 | 99* | 35 | 8 | 0 | -1
CCS(=O)(=O)Nc1ccc2c(c1)C(=O)N(C)C[C@@H](OC)[C@@H](C)CN(CC1CCCCC1)[C@H](C)CO2 | 0 | . | -5 | . | 0 | .
COc1ccc(S(=O)(=O)N2C[C@H](O)COC[C@@H]3O[C@H](CC(=O)NCCCN4CCOCC4)CC[C@H]32)cc1 | -2 | . | -4 | . | 0 | .
CO[C@@H]1CN(C)C(=O)c2cc(NC(=O)NC(C)C)ccc2OC[C@@H](C)N(Cc2ccc(-c3ccccn3)cc2)C[C@H]1C | 1 | . | 2 | . | 0 | .
COc1ccc2[nH]c(=O)c(CNc3ccccc3OC)cc2c1 | 7 | -5 | 2 | -1 | 0 | 1
CCCNC(=O)C[C@H]1CC[C@H]2[C@@H](COc3ccc(NC(=O)CCC)cc3C(=O)N2C)O1 | -1 | . | -1 | . | 0 | .
C[C@@H]1CN([C@H](C)CO)C(=O)c2cccc(NC(=O)c3ccncc3)c2O[C@@H]1CN(C)Cc1ccc(Oc2ccccc2)cc1 | 25* | . | 0 | . | 0 | .
c1ccc(-c2ccc(OCCOCCn3cncn3)cc2)cc1 | . | 68 | 62* | . | . | 3
Cc1ccc(NC(=O)/C(Cl)=C\c2ccccc2)cc1 | 6 | 44 | -38 | 17 | 0 | 4
COC(=O)C1=C(C)N(Cc2ccccc2)C(=NCc2ccccc2)N[C@H]1c1cccc(F)c1 | 10 | -45 | -1 | -11 | 45* | -1
CC1CC(C)CN(CC(=O)c2cccs2)C1 (stereo not drawn) | -1 | 2 | -8 | -1 | 0 | 1
COCCCN1C(=O)[C@H](CC(=O)N2CCCC2)[C@]2(C(=O)OC)CCCCC=C12 | . | . | . | . | . | -5
Cc1nn(-c2ccccc2)c(Cl)c1/C=N/Nc1ccc(S(=O)(=O)Nc2ccccc2C(=O)O)cc1[N+](=O)[O-] | . | -7 | -8 | . | . | 0
COc1ccc(Cc2nc3ccc(C(=O)NCC(C)(C)OC)cc3o2)cc1 | -1 | 104* | 76* | 8 | 0 | 7
CCC(=C(c1ccccc1)c1ccc(OCCN(C)C)cc1)c1ccccc1 | 3 | . | -1 | -2 | 0 | -3
C=C(C)CSc1nncn1/N=C/c1ccc(OC)cc1 | . | 98* | 50* | . | . | 6
O=C(CCC1CCN(C(=O)Cc2c(F)cccc2F)CC1)NC1CC1 | 1 | 10 | -11 | 1 | 0 | 2
CCOC(=O)c1cnc2ccccc2c1Nc1ccc(C(=O)O)cc1 | 0 | -13 | . | 6 | 44* | -2
COc1ccccc1-c1noc(CSc2nc(N)cc(=O)[nH]2)n1 | -2 | 11 | -7 | 0 | 43* | -3
CCCNC(=O)c1cc(C2CCCCN2C(=O)c2ccc3c(c2)CCO3)on1 (stereo not drawn) | 3 | . | 0 | 1 | 43* | -1
